This experiment deals with Muscarinic acetylcholine receptor M1 (Rattus norvegicus) (UniProt P08482). Briefly: Counterscreen Concentration-Response Assay for Antagonists of the Neuropeptide S Receptor: Muscarinic Receptor Calcium Signal Transduction. From the text:
NIH Chemical Genomics Center [NCGC] NIH Molecular Libraries Probe Production centers Network [MLPCN] MLPCN Grant: X01-DA026210-01 Assay Submitter (PI): Heilig, Markus Alexander NCGC Assay Overview: Neuropeptide S receptor (NPSR), previously known as GPR154, is a recently de-orphanized G protein coupled receptor. Its endogenous ligand is the 20 amino acids peptide Neuropeptide S (NPS). […] NPS and its receptor are found in various tissues. Specifically they are highly expressed in brain areas that have been implicated in modulation of arousal, stress and anxiety. […] This change in intracellular calcium can be detected using a calcium indicator dye on a calcium imaging plate reader system (FDSS). […]
NCGC Assay Protocol Summary: A Chinese hamster ovary (CHO) cell line stably expressing muscarinic acetylcholine M1 receptor (CHO-M1) was obtained from ATCC and maintained in F-12 Kaighn's media (Invitrogen, Carlsbad, CA, 21127) supplemented with 10 % FBS, 100 units/ml penicillin, 100 ug/ml streptomycin and 250 ug/ml geneticin at 37C, 5% CO2 in a humidified atmosphere. […] The assay was performed on a FDSS-7000 kinetic plate reader in 1536-well format. The maximums of kinetic fluorescence responses were converted into text files using the instrument's software data export utility. […] AC50 values were determined from concentration-response data modeled with the standard Hill equation. […]
A general note: Counterscreens check selectivity or assay interference.

Results filed as inconclusive are left out. Calls of active or inactive are those of the source. Calls come from the whole dose curve; as a rule, active = well fitted inhibition curve with a large enough effect; inconclusive = small, poorly fitted or top-dose-only effect; inactive = flat fitted curve, though single readings scatter.

For the molecule `O=c1[nH]c(=O)n(CCC2=CCCCC2)c(O)c1C=NC1CCN(Cc2ccccc2)CC1`, the outcome was inactive.

For the origin of these results see PubChem BioAssay AID1492 (National Center for Advancing Translational Sciences (NCATS), 2009).
